From PubChem BioAssay
Values without a mark were called inactive. The source made the active and inactive calls. Unless noted, no stated cut-off is given here; in the data, active means inhibition above about 25%; inactive means the rest.

Experiments:
[1] = molecular target: Nuclear receptor coactivator 3 (Homo sapiens) (UniProt Q9Y6Q9); test: SRC3 coactivator transcriptional activity inhibitors, confirmation, cell-based, luminescence, quadruplicate (AID 588792;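 active means mean inhibition over 43.08%, the solvent-only control mean plus 3 SD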;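 further: 0% = DMSO treated cells and 100% = gossypol at 36 µM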); details: HEK293 GAL4-SRC3 luciferase reporter, at 3.6 µM, active compounds read high
Nuclear receptor coactivator 3 (Homo sapiens), sequence (Q9Y6Q9 whole entry, looked up, the tested form may be a part): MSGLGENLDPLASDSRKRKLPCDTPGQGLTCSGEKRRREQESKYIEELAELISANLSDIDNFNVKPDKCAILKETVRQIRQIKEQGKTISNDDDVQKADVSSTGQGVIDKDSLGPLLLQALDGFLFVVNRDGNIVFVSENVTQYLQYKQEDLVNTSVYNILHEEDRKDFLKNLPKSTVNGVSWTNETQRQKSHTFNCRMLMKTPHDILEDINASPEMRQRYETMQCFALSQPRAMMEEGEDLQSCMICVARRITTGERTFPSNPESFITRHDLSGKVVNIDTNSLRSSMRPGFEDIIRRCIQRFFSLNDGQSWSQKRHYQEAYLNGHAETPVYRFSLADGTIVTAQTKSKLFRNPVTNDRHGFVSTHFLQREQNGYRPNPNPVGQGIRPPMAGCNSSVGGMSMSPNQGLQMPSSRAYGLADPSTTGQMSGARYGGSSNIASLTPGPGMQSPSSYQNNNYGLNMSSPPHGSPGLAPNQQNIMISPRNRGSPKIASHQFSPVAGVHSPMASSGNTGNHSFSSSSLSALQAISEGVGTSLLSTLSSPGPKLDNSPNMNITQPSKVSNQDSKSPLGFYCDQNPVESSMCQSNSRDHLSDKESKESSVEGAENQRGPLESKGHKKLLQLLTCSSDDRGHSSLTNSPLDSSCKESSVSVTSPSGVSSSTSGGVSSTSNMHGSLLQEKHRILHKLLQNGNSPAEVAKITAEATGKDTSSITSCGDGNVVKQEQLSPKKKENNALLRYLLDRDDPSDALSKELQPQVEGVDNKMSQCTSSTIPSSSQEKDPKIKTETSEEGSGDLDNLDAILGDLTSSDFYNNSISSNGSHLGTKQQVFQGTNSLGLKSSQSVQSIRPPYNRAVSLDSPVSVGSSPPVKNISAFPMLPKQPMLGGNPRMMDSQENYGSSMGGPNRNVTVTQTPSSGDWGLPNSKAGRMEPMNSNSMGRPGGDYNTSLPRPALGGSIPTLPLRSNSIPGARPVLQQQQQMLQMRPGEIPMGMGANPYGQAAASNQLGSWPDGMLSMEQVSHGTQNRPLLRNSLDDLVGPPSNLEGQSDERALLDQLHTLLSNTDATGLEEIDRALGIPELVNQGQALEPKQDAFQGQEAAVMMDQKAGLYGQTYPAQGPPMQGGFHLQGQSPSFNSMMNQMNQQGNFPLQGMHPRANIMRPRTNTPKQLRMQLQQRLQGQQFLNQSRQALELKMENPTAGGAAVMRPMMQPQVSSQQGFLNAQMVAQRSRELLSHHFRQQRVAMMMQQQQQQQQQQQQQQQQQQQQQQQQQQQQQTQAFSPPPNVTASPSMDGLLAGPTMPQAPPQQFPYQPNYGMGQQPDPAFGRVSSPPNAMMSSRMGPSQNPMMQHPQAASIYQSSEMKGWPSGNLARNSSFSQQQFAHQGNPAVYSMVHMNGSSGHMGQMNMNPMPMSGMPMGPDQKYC

[2] = tested on: transactivating tegument protein VP16 (Human herpesvirus 1), Gal4-VP16 luciferase reporter; test: VP16 transactivation inhibitors, counter-screen for SRC3 inhibitor project, cell-based, luminescence, high throughput (AID 588794; in the data active means inhibition above about 30%); details: mammalian cells, VP16-driven luciferase reporter luminescence; at 3.6 µM; active compounds read high
[3] = molecular target: Nuclear receptor coactivator 1 (Homo sapiens) (UniProt Q15788); test: SRC1 coactivator transcriptional activity inhibitors, confirmation, cell-based, luminescence, quadruplicate (AID 588820;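 active means mean inhibition above 46.68%, the untreated control wells mean plus 3 SD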;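 further: 0% = DMSO wells and 100% = gossypol 36 µM treated wells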); details: HEK293 GAL4-SRC1 luciferase reporter, at 3.6 µM, active compounds read high
Nuclear receptor coactivator 1 (Homo sapiens), sequence (Q15788 whole entry, looked up, the tested form may be a part): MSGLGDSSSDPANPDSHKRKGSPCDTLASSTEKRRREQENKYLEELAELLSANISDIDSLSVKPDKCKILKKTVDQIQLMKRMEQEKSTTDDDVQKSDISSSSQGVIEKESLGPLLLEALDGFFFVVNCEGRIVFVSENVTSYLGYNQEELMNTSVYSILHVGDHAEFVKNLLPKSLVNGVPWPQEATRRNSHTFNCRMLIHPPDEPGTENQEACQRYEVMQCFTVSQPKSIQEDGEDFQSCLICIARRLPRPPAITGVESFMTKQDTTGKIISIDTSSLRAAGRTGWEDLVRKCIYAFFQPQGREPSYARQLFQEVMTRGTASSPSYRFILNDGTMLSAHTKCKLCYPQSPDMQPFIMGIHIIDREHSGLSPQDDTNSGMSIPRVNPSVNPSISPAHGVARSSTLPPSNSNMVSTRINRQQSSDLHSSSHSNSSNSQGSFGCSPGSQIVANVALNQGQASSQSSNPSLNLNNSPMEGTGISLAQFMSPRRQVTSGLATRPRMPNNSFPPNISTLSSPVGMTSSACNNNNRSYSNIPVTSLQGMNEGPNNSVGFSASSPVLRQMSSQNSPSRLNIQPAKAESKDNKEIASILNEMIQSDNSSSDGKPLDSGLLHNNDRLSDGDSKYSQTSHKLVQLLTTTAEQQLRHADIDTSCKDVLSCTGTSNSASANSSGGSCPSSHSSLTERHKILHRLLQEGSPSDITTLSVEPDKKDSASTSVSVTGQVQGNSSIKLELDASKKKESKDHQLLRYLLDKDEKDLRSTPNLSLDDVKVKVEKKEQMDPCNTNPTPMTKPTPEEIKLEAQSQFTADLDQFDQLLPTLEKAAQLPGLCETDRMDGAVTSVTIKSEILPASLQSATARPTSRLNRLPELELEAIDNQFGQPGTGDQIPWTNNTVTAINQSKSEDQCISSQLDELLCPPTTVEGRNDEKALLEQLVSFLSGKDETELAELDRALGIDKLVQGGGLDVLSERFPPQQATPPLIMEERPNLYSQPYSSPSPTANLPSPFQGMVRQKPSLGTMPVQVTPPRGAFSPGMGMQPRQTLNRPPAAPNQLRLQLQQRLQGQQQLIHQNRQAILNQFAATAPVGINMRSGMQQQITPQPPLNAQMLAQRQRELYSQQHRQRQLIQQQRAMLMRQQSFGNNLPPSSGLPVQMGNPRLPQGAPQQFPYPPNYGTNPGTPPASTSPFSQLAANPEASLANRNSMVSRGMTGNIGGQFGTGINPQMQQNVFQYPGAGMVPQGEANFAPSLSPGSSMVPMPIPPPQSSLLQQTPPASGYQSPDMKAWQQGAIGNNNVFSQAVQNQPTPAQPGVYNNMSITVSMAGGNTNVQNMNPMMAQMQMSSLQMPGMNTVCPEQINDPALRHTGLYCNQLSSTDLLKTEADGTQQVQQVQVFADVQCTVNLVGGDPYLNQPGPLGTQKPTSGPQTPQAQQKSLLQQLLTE

[4] = VP16 transactivation inhibitors, counter-screen for SRC1 inhibitor project, cell-based, luminescence, high throughput (AID 588824); details: cell-based VP16 transactivation luciferase luminescence; at 3.6 µM; active compounds read high
[5] = StAR promoter reporter inhibitors, counter-screen for LRH-1 inverse agonist project, cell-based, luminescence, high throughput (AID 651611; in the data active means inhibition above about 28%); details: StAR promoter luciferase reporter counterscreen, at 3.6 µM, active compounds read high
[6] = molecular target: Nuclear receptor subfamily 5 group A member 2 (Homo sapiens) (UniProt O00482); test: LRH-1 (NR5A2) inverse agonists, retest, confirmation, cell-based, luminescence (AID 651613; in the data active means inhibition above about 42%;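 further: HEK293T cells co-transfected with LRH-1 and StAR promoter luciferase reporter; 0% = vehicle wells and 100% = parental cells lacking receptor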); details: cell-based LRH-1 luciferase reporter, inverse agonism; at 3.6 µM; active compounds read high
Nuclear receptor subfamily 5 group A member 2 (Homo sapiens), sequence (O00482 whole entry, looked up): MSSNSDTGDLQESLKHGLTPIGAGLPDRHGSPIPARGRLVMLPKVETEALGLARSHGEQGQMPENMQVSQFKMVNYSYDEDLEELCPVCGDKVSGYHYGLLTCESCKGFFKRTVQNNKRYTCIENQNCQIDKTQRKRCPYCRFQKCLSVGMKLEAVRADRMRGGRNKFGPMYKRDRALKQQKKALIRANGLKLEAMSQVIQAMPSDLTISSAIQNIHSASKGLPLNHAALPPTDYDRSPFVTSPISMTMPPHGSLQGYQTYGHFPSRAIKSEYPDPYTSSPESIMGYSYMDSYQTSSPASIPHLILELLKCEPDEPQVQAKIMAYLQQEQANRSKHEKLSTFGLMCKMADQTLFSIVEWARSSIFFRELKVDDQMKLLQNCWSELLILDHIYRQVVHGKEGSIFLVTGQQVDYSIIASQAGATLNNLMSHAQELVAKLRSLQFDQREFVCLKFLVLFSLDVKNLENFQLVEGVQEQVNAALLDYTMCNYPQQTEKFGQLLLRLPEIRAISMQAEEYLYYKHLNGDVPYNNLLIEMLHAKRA

[7] = molecular target: Steroidogenic factor 1 (Homo sapiens) (UniProt Q13285); test: SF1 (NR5A1) inverse agonists, counter-screen for LRH-1 inverse agonist project, cell-based, luminescence, high throughput (AID 651614; in the data active means inhibition above about 44%;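 further: cells cotransfected with StAR promoter reporter and SF1 expression vector; 0% = vehicle on cells with receptor and 100% = vehicle on cells lacking receptor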); details: cell-based SF1 luciferase reporter, at 3.6 µM, active compounds read high
Steroidogenic factor 1 (Homo sapiens), sequence (Q13285 whole entry, looked up, the tested form may be a part): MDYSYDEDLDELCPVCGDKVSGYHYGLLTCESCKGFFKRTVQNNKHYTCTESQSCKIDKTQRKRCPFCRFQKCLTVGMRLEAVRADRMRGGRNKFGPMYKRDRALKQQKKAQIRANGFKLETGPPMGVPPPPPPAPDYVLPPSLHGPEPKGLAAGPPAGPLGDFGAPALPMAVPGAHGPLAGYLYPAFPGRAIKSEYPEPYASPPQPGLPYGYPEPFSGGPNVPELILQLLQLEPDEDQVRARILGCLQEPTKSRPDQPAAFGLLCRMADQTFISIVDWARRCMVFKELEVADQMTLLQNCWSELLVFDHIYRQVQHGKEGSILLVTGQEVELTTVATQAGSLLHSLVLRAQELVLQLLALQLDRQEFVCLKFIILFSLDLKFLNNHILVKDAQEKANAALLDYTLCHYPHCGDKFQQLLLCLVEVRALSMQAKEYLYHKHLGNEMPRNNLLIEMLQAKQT

[8] = VP16 transactivation reporter inhibitors, counter-screen for LRH-1 inverse agonist project, cell-based, luminescence, high throughput (AID 651615; in the data active means inhibition above about 33%); details: Gal4-VP16 luciferase reporter cells, at 3.6 µM, active compounds read high

| Compound | inhibition [1] | inhibition [2] | inhibition [3] | inhibition [4] | inhibition [5] | inhibition [6] | inhibition [7] | inhibition [8] |
| --- | --- | --- | --- | --- | --- | --- | --- | --- |
| O=C(O)C1CCCN1c1nc(-c2ccc(Cl)c(Cl)c2)cc(C(F)(F)F)n1 (stereo not drawn) | 53.8% (active) | 74.4% (active) | 48.3% (active) | 72.8% (active) | 74.5% (active) | 97.4% (active) | 91.4% (active) | 78.2% (active) |
| CC(=O)c1c(C)[nH]c(C(=O)OCC(=O)Nc2cccc(S(=O)(=O)N3CCCC3)c2)c1C | 20.7% | 43.6% (active) | 5.87% | 38.3% (active) | 26.2% | 49.3% (active) | 48.9% (active) | 51.7% (active) |
| NC(=S)NN=Cc1cc(-c2cccc(N)c2)ccn1 | 77.3% (active) | 53% (active) | 64.1% (active) | 52.2% (active) | 75.3% (active) | 93.6% (active) | 88% (active) | 72.4% (active) |
| COc1ccc(NC(=O)c2cc(-c3cc(C)cc(F)c3)n[nH]2)cc1OC | 23.5% | 44.4% (active) | 15.5% | 33.5% (active) | 39.5% (active) | 55.6% (active) | 59.6% (active) | 61.5% (active) |
| O=C(NCc1ccccc1)c1cccc(NC(=O)c2ccco2)c1 | 18.4% | 50.7% (active) | 26.9% | 48.9% (active) | 35.5% (active) | 51.6% (active) | 51.1% (active) | 68.5% (active) |
| O=c1[nH]cnc2c1nnn2C1OC(CO)C(O)C1O (stereo not drawn) | 59% (active) | 15.3% | -5.97% | 17% | 69.7% (active) | 78.6% (active) | 71.1% (active) | 27.1% |
